Results: PubChem BioAssay AID1159580 (chemical genetic matrix, 2015)
In all, about 5,500 compounds went through this assay and about 2,000 (36%) were called active. Roughly 18% stayed inconclusive and do not appear here. Rule as the data show it: active = normalized growth mostly below about 0.91 (no sharp cut-off); inconclusive = no clear call, values can overlap the other calls; inactive = mostly above about 0.92. The list shows a part of the results.

Assay: chemical genetic growth profiling, strain panel (AID 1159580);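 also: tested at 20 µM; growth read once vehicle control cultures reached saturation at 30 °C; 1 = growth at the plate median or of vehicle wells; lower values mean less growth of the strain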
Details: growth OD

Measured: normalized growth

CN1CCN(C(c2ccccc2)c2ccccc2)CC1
inactive: S. cerevisiae deletion strains, locus YJR075W, strain HOC1, stronger effect = lower value 1 | S. cerevisiae deletion strains, locus YKL009W, strain mrt4, stronger effect = lower value 0.963 | S. cerevisiae deletion strains, locus YKL068W, stronger effect = lower value 0.977 | S. cerevisiae deletion strains, locus YKL085W, strain MDH1 (second series), stronger effect = lower value 0.973 | S. cerevisiae deletion strains, locus YKL085W, strain MDH1, stronger effect = lower value 0.973 | S. cerevisiae deletion strains, locus YKL160W, strain elf1, stronger effect = lower value 0.965 | S. cerevisiae deletion strains, locus YKL190W, strain CNB1, stronger effect = lower value 0.974 | S. cerevisiae deletion strains, locus YKR001C, strain vps1, stronger effect = lower value 0.974 | S. cerevisiae deletion strains, locus YKR026C, strain gcn3, stronger effect = lower value 0.992 | S. cerevisiae deletion strains, locus YKR091W, strain srl3, stronger effect = lower value 0.98 | S. cerevisiae deletion strains, locus YLL001W, strain dnm1, stronger effect = lower value 0.996 | S. cerevisiae deletion strains, locus YLL026W, stronger effect = lower value 0.999 | S. cerevisiae deletion strains, locus YLL041C, strain sdh2, stronger effect = lower value 0.971 | S. cerevisiae deletion strains, locus YLR027C, strain aat2, stronger effect = lower value 0.985 | S. cerevisiae deletion strains, locus YLR039C, strain RIC1, stronger effect = lower value 1 | S. cerevisiae deletion strains, locus YLR058C, strain SHM2, stronger effect = lower value 0.999 | S. cerevisiae deletion strains, locus YLR102C, strain apc9, stronger effect = lower value 0.967 | S. cerevisiae deletion strains, locus YLR113W, strain HOG1, stronger effect = lower value 0.994 | S. cerevisiae deletion strains, locus YLR221C, strain rsa3, stronger effect = lower value 1.02 | S. cerevisiae deletion strains, locus YLR258W, strain gsy2, stronger effect = lower value 0.978 | S. cerevisiae deletion strains, locus YLR262C, strain YPT6 (second series), stronger effect = lower value 1 | S. cerevisiae deletion strains, locus YLR262C, strain YPT6, stronger effect = lower value 1.03 | S. cerevisiae deletion strains, locus YLR268W, strain sec22, stronger effect = lower value 0.965 | S. cerevisiae deletion strains, locus YLR320W, strain mms22, stronger effect = lower value 0.992 | S. cerevisiae deletion strains, locus YLR330W, strain CHS5, stronger effect = lower value 0.989 | S. cerevisiae deletion strains, locus YLR342W, strain FKS1 (second series), stronger effect = lower value 1.03 | S. cerevisiae deletion strains, locus YLR342W, strain FKS1, stronger effect = lower value 0.991 | S. cerevisiae deletion strains, locus YLR357W, strain rsc2, stronger effect = lower value 0.948 | S. cerevisiae deletion strains, locus YLR370C, strain arc18, stronger effect = lower value 0.989 | S. cerevisiae deletion strains, locus YLR371W, strain rom2, stronger effect = lower value 0.974 | S. cerevisiae deletion strains, locus YLR384C, strain iki3, stronger effect = lower value 0.965 | S. cerevisiae deletion strains, locus YLR418C, strain cdc73, stronger effect = lower value 0.934 | S. cerevisiae deletion strains, locus YML016C, strain PPZ1, stronger effect = lower value 1 | S. cerevisiae deletion strains, locus YML032C, strain rad52, stronger effect = lower value 0.959 | S. cerevisiae deletion strains, locus YML120C, strain ndi1, stronger effect = lower value 0.99 | S. cerevisiae deletion strains, locus YML124C, strain tub3, stronger effect = lower value 0.968 | S. cerevisiae deletion strains, locus YMR058W, strain fet3, stronger effect = lower value 1.01 | S. cerevisiae deletion strains, locus YMR078C, strain ctf18, stronger effect = lower value 0.973 | S. cerevisiae deletion strains, locus YMR125W, strain sto1, stronger effect = lower value 0.95 | S. cerevisiae deletion strains, locus YMR129W, stronger effect = lower value 0.996 | S. cerevisiae deletion strains, locus YMR205C, strain PFK2, stronger effect = lower value 0.963 | S. cerevisiae deletion strains, locus YMR223W, strain ubp8, stronger effect = lower value 0.991 | S. cerevisiae deletion strains, locus YMR231W, strain pep5, stronger effect = lower value 0.994 | S. cerevisiae deletion strains, locus YMR263W, strain SAP30, stronger effect = lower value 0.997 | S. cerevisiae deletion strains, locus YMR307W, strain GAS1, stronger effect = lower value 1.02 | S. cerevisiae deletion strains, locus YNL067W, strain RPL9B, stronger effect = lower value 0.996 | S. cerevisiae deletion strains, locus YNL071W, strain lat1, stronger effect = lower value 0.984 | S. cerevisiae deletion strains, locus YNL128W, strain TEP1, stronger effect = lower value 0.991 | S. cerevisiae deletion strains, locus YNL153C, strain GIM3, stronger effect = lower value 1 | S. cerevisiae deletion strains, locus YNL183C, strain NPR1, stronger effect = lower value 0.937 | S. cerevisiae deletion strains, locus YNL209W, strain ssb2, stronger effect = lower value 0.978 | S. cerevisiae deletion strains, locus YNL233W, strain BNI4, stronger effect = lower value 1 | S. cerevisiae deletion strains, locus YNL248C, strain rpa49, stronger effect = lower value 0.932 | S. cerevisiae deletion strains, locus YNL250W, strain rad50, stronger effect = lower value 0.987 | S. cerevisiae deletion strains, locus YNL271C, strain bni1, stronger effect = lower value 0.974 | S. cerevisiae deletion strains, locus YNL298W, strain CLA4, stronger effect = lower value 0.975 | S. cerevisiae deletion strains, locus YNL307C, strain MCK1, stronger effect = lower value 0.962 | S. cerevisiae deletion strains, locus YNL322C, strain KRE1 (second series), stronger effect = lower value 0.978 | S. cerevisiae deletion strains, locus YNL322C, strain KRE1, stronger effect = lower value 0.991 | S. cerevisiae deletion strains, locus YNR049C, strain mso1, stronger effect = lower value 0.99 | S. cerevisiae deletion strains, locus YNR052C, strain pop2, stronger effect = lower value 0.953 | S. cerevisiae deletion strains, locus YOL006C, strain TOP1, stronger effect = lower value 0.929 | S. cerevisiae deletion strains, locus YOL012C, strain htz1 1.39 | S. cerevisiae deletion strains, locus YOL147C, strain pex11, stronger effect = lower value 0.978 | S. cerevisiae deletion strains, locus YOR001W, strain rrp6, stronger effect = lower value 0.993 | S. cerevisiae deletion strains, locus YOR061W, strain CKA2, stronger effect = lower value 1 | S. cerevisiae deletion strains, locus YOR069W, strain VPS5, stronger effect = lower value 0.998 | S. cerevisiae deletion strains, locus YOR070C, strain gyp1, stronger effect = lower value 0.979 | S. cerevisiae deletion strains, locus YOR080W, strain dia2, stronger effect = lower value 0.986 | S. cerevisiae deletion strains, locus YOR083W, strain WHI5, stronger effect = lower value 0.948 | S. cerevisiae deletion strains, locus YOR106W, strain vam3, stronger effect = lower value 0.995 | S. cerevisiae deletion strains, locus YOR136W, strain idh2, stronger effect = lower value 0.971 | S. cerevisiae deletion strains, locus YOR144C, strain elg1, stronger effect = lower value 0.96 | S. cerevisiae deletion strains, locus YOR184W, strain ser1, stronger effect = lower value 0.994 | S. cerevisiae deletion strains, locus YOR231W, strain MKK1, stronger effect = lower value 0.987 | S. cerevisiae deletion strains, locus YOR265W, strain rbl2, stronger effect = lower value 0.98 | S. cerevisiae deletion strains, locus YOR270C, strain vph1, stronger effect = lower value 0.914 | S. cerevisiae deletion strains, locus YOR290C, strain snf2, stronger effect = lower value 0.974 | S. cerevisiae deletion strains, locus YOR316C, strain cot1, stronger effect = lower value 0.958 | S. cerevisiae deletion strains, locus YPL051W, strain arl3, stronger effect = lower value 0.979 | S. cerevisiae deletion strains, locus YPL055C, strain LGE1, stronger effect = lower value 0.975 | S. cerevisiae deletion strains, locus YPL078C, strain atp4, stronger effect = lower value 0.974 | S. cerevisiae deletion strains, locus YPL106C, strain sse1, stronger effect = lower value 0.949 | S. cerevisiae deletion strains, locus YPL240C, strain hsp82, stronger effect = lower value 1.01 | S. cerevisiae deletion strains, locus YPL241C, strain CIN2, stronger effect = lower value 0.994 | S. cerevisiae deletion strains, locus YPL256C, strain CLN2, stronger effect = lower value 0.995 | S. cerevisiae deletion strains, locus YPR119W, strain clb2, stronger effect = lower value 0.977 | S. cerevisiae deletion strains, locus YPR141C, strain kar3, stronger effect = lower value 0.954 | S. cerevisiae deletion strains, locus YPR163C, strain tif3, stronger effect = lower value 0.971 | S. cerevisiae deletion strains, locus YPR167C, strain met16, stronger effect = lower value 0.958 | S. cerevisiae deletion strains, strain wtn01, stronger effect = lower value 0.979 | S. cerevisiae strains, strain wild type, stronger effect = lower value 1.01
